# Screening results: PubChem, National Center for Advancing Translational Sciences (NCATS)
# An excerpt weighted towards active compounds, which were near 1.3% of everything screened.
# USP1 inh – USP1/UAF1 (human) deubiquitinase inhibition | recombinant USP1/UAF1, Ub-Rhodamine cleavage fluorescence | Potency, µM (titrated, usually from 57.1 µM), for inactives: at the top dose activity change, negative = inhibition, actives largely listed as inhibitors | AID 743255 | 0.23% of 390,000 active; further: on the % scale 0 is the no-effect control and ±100 the full control effect; nearly all actives have a fitted effect of over 60% in size
#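 High-throughput fluorogenic screen: 1nM USP1/UAF1 complex, Ub-Rho substrate 150nM final, 50mM HEPES pH 7.8 with 0.5mM EDTA, 0.1 mg/ml BSA, 1mM TCEP and 0.01% Tween-20.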
# 12-LOX inh – ALOX12 (human) lipoxygenase inhibition. P18054. purified 12hLO, xylenol orange hydroperoxide absorbance. Potency, µM (series often up to 108 µM), for the others: at the top dose activity change, negative = inhibition, usual class: inhibitors. 1.1% of 580,000 active. AID 1671190; further: on the % scale 0 is the no-effect control and ±100 the full control effect
#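 Hydroperoxide product was detected by ferrous iron/xylenol orange as the 573 to 405 nm absorbance ratio. Arachidonic acid at 40 uM (final) was turned over for 30 min at room temperature by 150 nM human 12hLO, pH 7.0 Hepes buffer, after 15 min compound preincubation.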
# EPAC2 agonist – agonists of human EPAC2 (RAPGEF4). EPAC2 activation, biochemical qHTS; response scale: 100% = 6.5 mM cAMP response. 0.079% of 360,000 active. Potency, µM (doses to about 154 µM), without a hit: at the top dose activation, actives largely listed as activators. Q8WZA2. AID 720711; further: nearly all actives have a fitted effect of over 50% in size
#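 Compounds were added across a concentration range to EPAC2 (100 nM), RAP1B-BODIPY-GDP (250 nM) and GDP (50 uM). After 5 min at room temperature, fluorescence was recorded at 5-min intervals for 30 min.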
# EPAC1 antagonist – blocks human EPAC1 exchange factor. O95398. EPAC1 GEF assay, Rap1b-BODIPY-GDP exchange fluorescence. Potency, µM (series often up to 115 µM), for the others: at the top dose activity change, negative = inhibition, actives largely listed as inhibitors. 0.14% of 360,000 active. AID 720709;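 further: plate controls were vehicle for no effect and positive control for full effect; nearly all actives have a fitted effect of over 50% in size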
# Target sequence (O95398 whole entry, looked up): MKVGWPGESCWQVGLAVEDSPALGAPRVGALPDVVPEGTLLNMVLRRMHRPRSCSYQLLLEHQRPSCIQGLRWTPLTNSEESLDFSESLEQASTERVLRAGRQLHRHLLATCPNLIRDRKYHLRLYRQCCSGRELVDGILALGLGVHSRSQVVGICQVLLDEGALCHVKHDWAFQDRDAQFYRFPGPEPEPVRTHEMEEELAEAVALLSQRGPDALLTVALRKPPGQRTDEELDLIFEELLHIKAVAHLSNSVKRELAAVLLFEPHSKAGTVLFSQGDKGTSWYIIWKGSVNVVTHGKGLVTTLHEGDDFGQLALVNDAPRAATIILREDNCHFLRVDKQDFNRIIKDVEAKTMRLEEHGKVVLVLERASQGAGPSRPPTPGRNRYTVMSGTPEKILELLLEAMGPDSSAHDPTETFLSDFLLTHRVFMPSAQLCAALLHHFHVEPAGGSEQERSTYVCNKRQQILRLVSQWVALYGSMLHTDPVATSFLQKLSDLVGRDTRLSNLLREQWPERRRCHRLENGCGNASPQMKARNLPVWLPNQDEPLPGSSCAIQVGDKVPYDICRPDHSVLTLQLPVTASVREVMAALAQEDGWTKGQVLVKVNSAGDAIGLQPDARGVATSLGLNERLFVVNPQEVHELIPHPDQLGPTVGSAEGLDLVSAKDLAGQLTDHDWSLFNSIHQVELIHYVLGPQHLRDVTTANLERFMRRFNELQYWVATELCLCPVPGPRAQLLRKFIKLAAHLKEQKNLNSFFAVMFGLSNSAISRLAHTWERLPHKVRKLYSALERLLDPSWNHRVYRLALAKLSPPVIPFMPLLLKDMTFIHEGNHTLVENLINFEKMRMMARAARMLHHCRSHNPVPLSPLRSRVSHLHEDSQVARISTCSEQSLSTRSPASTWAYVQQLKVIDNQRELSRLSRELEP
# EPAC1 ag – agonists of human EPAC1. EPAC1 agonist qHTS, biochemical assay; response scale: 100% = response to 6.5 mM cAMP. Potency, µM (doses to about 154 µM), for the others: top-dose activation, hits mostly activators. 0.073% of 360,000 active; further: nearly all actives have a fitted effect of over 60% in size
#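 Normalized to 6.5 mM cAMP, activity reflects EPAC1-catalysed release of BODIPY-GDP from Rap1B, followed kinetically over 30 min at 480 nm excitation, 540 nm emission. Reaction contained 100 nM EPAC1, 250 nM Rap1B-BODIPY-GDP, 50 uM GDP.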
# EPAC2 antag – EPAC2 (human) antagonism; Q8WZA2; EPAC2 GEF exchange of Rap1B-BODIPY-GDP, fluorescence; Potency, µM (doses to about 114 µM), without a hit: at the top dose activity, negative = inhibition, hits mostly inhibitors; 0.18% of 360,000 active; further: on the % scale 0 is the no-effect control and ±100 the full control effect; nearly all actives have a fitted effect of over 45% in size
# * hit, by the source's call; ? = inconclusive; . = no result given. The call rests on the fitted dose curve; in most records, active means well fitted curve in the direction sought with a large enough effect; inconclusive means small, poorly fitted or top-dose-only effect, or another doubt; inactive means no such curve, though single readings can be large; an effect the other way counts as inactive or inconclusive. Potency means the concentration at half of the fitted maximal effect.
SMILES,USP1 inh,12-LOX inh,EPAC2 agonist,EPAC1 antagonist,EPAC1 ag,EPAC2 antag
C/C(=N/Nc1ccc(S(N)(=O)=O)cc1[N+](=O)[O-])c1cccc(C(F)(F)F)c1,.,17.3%,.,.,.,.
CCOc1ccc(OCC)c(NC(=O)CN2CCN(c3ccc(C)cc3C)CC2)c1,-6.6%,?,3.5%,7.5%,8.5%,-3.8%
Cc1ccc(SCc2cc(=O)c3c(=O)n(-c4ccccc4)[nH]c3[nH]2)cc1,0.5%,35.5µM*,0.5%,79.4µM*,-1.2%,-22.6%
O=C(NC1CCCCC1)N1Cc2[nH]cnc2C[C@H]1c1nc(-c2ccncc2)no1,.,12.6µM*,.,.,.,.
COc1cc(F)cc(-c2ccc(COc3ccc4c(cnn4CCC(=O)O)c3)cc2)c1,.,28.2µM*,.,.,.,.
Cc1ccn2cc(C(=O)N3CCN(c4cccc(Cl)c4)CC3)nc2c1,.,15.6%,.,.,.,.
CCNC(=S)NNC(=O)c1ccc(C)cc1,.,-0.3%,.,.,.,.
COc1ccc2c(C)c(CCC(=O)Nc3ccc(F)c(F)c3)c(=O)oc2c1,.,-27.4%,.,.,.,.
CCOc1ccc(N2CC(c3nc4ccccc4n3CCOc3ccccc3)CC2=O)cc1 (centres undefined),-21.8%,3.0%,.,.,.,.
O=C(Nc1ccc2nc(-c3ccc4nc[nH]c4c3)[nH]c2c1)c1cccs1,?,0.0%,?,-8.5%,13.1%,50.1µM*
O=S(=O)(c1ccc(Br)cc1Cl)N1CCN(CCO)CC1,-21.1%,?,-0.6%,-1.0%,-6.4%,5.4%
CSc1cccc(NC(=S)NN/C(=N/S(=O)(=O)c2ccccc2)N2CCCC2)c1,.,44.7µM*,.,.,.,.
CCCOc1cccc(C2C(C(=O)c3ccco3)=C(O)C(=O)N2c2nnc(C)s2)c1 (centres undefined),-0.4%,7.94µM*,-3.0%,7.1%,3.0%,-5.3%
O=C(COc1ccc2ccccc2c1)Nc1cccc(C(=O)Nc2ccccc2C(=O)O)c1,-26.3%,?,-9.7%,44.7µM*,-9.5%,-12.5%
CCCN(C(=O)Cn1nc(Cc2ccncc2)c2ccccc2c1=O)c1ccccc1F,.,5.0%,.,.,.,.
COc1ccc(C2C(C(=O)c3ccco3)=C(O)C(=O)N2CC2CCCO2)cc1OC (centres undefined),-0.3%,?,8.1%,13.1%,1.3%,2.5%
O=C1NC(=O)/C(=C\c2ccc(O)cc2O)S1,-22.2%,39.8µM*,4.2%,?,-5.4%,-1.1%
CCCCOc1cccc(C2C(C(=O)c3ccc(C)o3)=C(O)C(=O)N2c2nnc(C)s2)c1 (centres undefined),12.2%,?,-32.7%,?,-33.3%,?
CC1(C)CC(NC(=O)Nc2ccc(OC(F)F)c(Cl)c2)CC(C)(C)N1,.,-16.7%,.,.,.,.
COc1ccc(N2CCN(C(=O)CN(c3cccc(Br)c3)S(C)(=O)=O)CC2)cc1,-13.8%,-11.2%,8.1%,0.4%,11.3%,0.0%
O=C(NC(=S)Nc1ccc(S(=O)(=O)NC2CCCCC2)cc1)c1cccs1,-20.4%,15.8µM*,21.0%,-5.8%,11.3%,-7.7%
Oc1ccc(-c2nc3ccccn3c2Nc2ccc3c(c2)OCCO3)cc1,-20.6%,-20.4%,.,.,.,.
O=S(=O)(Nc1ccc(O)c(Sc2nc3ccccc3s2)c1)c1cc(Cl)ccc1Cl,-16.0%,10µM*,.,.,.,.
O=C1CCc2c(Cl)cc(Cl)c(O)c21,.,5.62µM*,.,.,.,.
CCC1(c2ccccc2)NC(=O)N(CC(=O)Nc2ccc3c(c2)CCC3)C1=O (centres undefined),0.9%,-25.3%,10.1%,-12.2%,2.3%,-24.4%
SMILES,USP1 inh,12-LOX inh,EPAC2 agonist,EPAC1 antagonist,EPAC1 ag,EPAC2 antag
C#CCOCCOCCOCCNc1nc(N2CCN(C(=O)[C@H](CC(N)=O)n3cc(C(N)[C@H](C)CC)nn3)CC2)nc(N2CCN(C(=O)[C@H](CC(N)=O)n3cc(C(N)[C@@H](C)CC)nn3)CC2)n1 (some centres undefined),-26.5%,0.631µM*,7.9%,4.5%,-0.8%,9.4%
O=C(NCCn1c(-c2ccc(F)cc2)nc2ccccc21)Nc1cc(F)ccc1F,.,15.8%,.,.,.,.
CCCCCOc1ccc(C(N)C(=O)OCC)cc1 (centres undefined),.,20µM*,.,.,.,.
Oc1ccc(-c2nc3ccc4ccccc4c3c3c2CCC3)cc1O,-15.2%,2µM*,12.4%,-25.1%,2.8%,-9.6%
O=C1c2ccccc2NC(c2ccc(-c3ccc(Br)cc3)o2)N1O (centres undefined),-21.2%,20µM*,-8.4%,6.0%,11.3%,9.7%
NNc1c(F)c(F)c(Br)c(F)c1F,.,12.6µM*,.,.,.,.
CC(=O)c1c(C)oc2c1cc(NS(=O)(=O)c1ccc(Br)cc1)c1ccccc12,-15.1%,-23.8%,.,.,.,.
O=C(/C=C/c1ccccc1)N1CCCC1,.,1.3%,.,.,.,.
C=CCN1C(=O)/C(=C/C=C2/N(CC)c3ccc(S(=O)(=O)N(C)C)cc3N2CC)SC1=S,28.2µM*,-25.9%,100µM*,10.2%,100µM*,-0.5%
Cc1ccc(NC(=O)c2cnc(NCc3ccc4c(c3)OCO4)nc2C)c(C)c1,.,30.1%,.,.,.,.
COc1ccc2c(=O)c(-c3ccccc3)coc2c1C,.,31.6µM*,.,.,.,.
COc1cc2c(cc1OC)CN(C(=O)/C=C/c1ccc([N+](=O)[O-])cc1)CC2,-15.5%,14.1µM*,11.6%,-6.7%,-1.3%,6.5%
COc1ccccc1/C=C/CN1CCCC(CO)(Cc2cccc(Cl)c2)C1 (centres undefined),?,39.8µM*,17.9%,-25.7%,3.2%,-5.3%
CCCNC(=S)Nc1ccc(Br)cc1,-15.9%,?,16.9%,-1.3%,-3.9%,2.6%
Cc1ccc(Nc2nc(-c3cccc(N4C(=O)c5ccccc5C4=O)c3)cs2)cc1,.,17.8µM*,.,.,.,.
COC(=O)C1=NN(c2ccc(C)cc2)C2(S1)SC(C(C)=O)=C(C)N2c1ccccc1 (centres undefined),-1.6%,?,7.3%,5.4%,4.3%,3.16µM*
COc1ccc(-c2nccn3cc(C(=O)NCc4nc5ccccc5n4C)nc23)cc1,.,-8.3%,.,.,.,.
CSc1ccc(C2C(C(=O)c3ccco3)=C(O)C(=O)N2c2nnc(SC)s2)cc1 (centres undefined),64.1%,39.8µM*,-44.6%,?,-39.7%,?
Oc1ccccc1-c1cc(-c2ccco2)[nH]n1,-15.1%,20µM*,2.3%,-14.3%,0.0%,-0.1%
CC(=O)Nc1ccc(-c2cc(C(=O)O)c3ccccc3n2)cc1,-2.5%,?,-3.5%,?,2.8%,-2.0%
COc1ccc(-c2nonc2NC(=O)COc2c(C)cccc2C)cc1,.,-33.7%,.,.,.,.
N#Cc1ccc2c(c1)OCCO2,.,8.91µM*,.,.,.,.
C=CCNc1nc(-c2ccc3c(c2)OCCCO3)cs1,.,-7.5%,.,.,.,.
